The text below walks through data of PubChem BioAssay (NCI).

SMILES strings stand for the structures. The panel holds about 83,000 compounds, 20% with a hit somewhere; the sample as a whole holds those more often.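 Interpretation: 100, growth as untreated; towards 0, rising growth inhibition; 0, no net growth; 0 to -100, cell death. Compounds scoring below 10 were considered active.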 Unmarked numbers belong to inactive results. Active and inactive are the calls of the source.

Among the test systems are HCT-15 colon; HT29 colon; SNB-75 CNS; SNB-19 CNS; U251 CNS; PC-3 prostate; SK-MEL-5 melanoma; UACC-62 melanoma; LOX IMVI melanoma; SK-MEL-28 melanoma; SK-MEL-2 melanoma; SN12C renal; UO-31 renal; TK-10 renal; ACHN renal; CAKI-1 renal; A498 renal; CCRF-CEM leukemia; MOLT-4 leukemia.
Assay in all cases: NCI-60 one-dose screen, 48 h (100 = growth as untreated, 0 = no growth, -100 = all killed)
Common to all, as to conditions: 10 µM

`COc1ccc(-c2nc(NC(=O)CS(=O)(=O)c3ccc(F)cc3)sc2C)cc1`: the growth is 18.7% with HCT-15 colon; 4.71% (active) with HT29 colon; 79.6% in the assay on SNB-75 CNS; 86.8% in the assay on SNB-19 CNS; 47.8% with U251 CNS; 44.1% with PC-3 prostate. The growth with SK-MEL-5 melanoma was 35.9%; in the assay with UACC-62 melanoma, 74.9%; in the assay with LOX IMVI melanoma it was 51.6%; in the assay on SK-MEL-28 melanoma it was 88.5%; in the assay on SK-MEL-2 melanoma it was 72.7%; in the assay on SN12C renal, 55.5%. Also, the growth in the assay on UO-31 renal was 26.8%; in the assay on TK-10 renal, 98.4%; in the assay with ACHN renal, 73.5%; in the assay on CAKI-1 renal, 51.8%; in the assay with A498 renal it was 93.6%; in the assay with CCRF-CEM leukemia it was 21.2%. For the same molecule, the growth in the assay with MOLT-4 leukemia was 35.5%.

On to `CCCCC(CC#N)(CCC)CCC`, for which the growth in the assay on HCT-15 colon is 99%; with HT29 colon, 99%; with SNB-75 CNS, 80.6%; with SNB-19 CNS, 106%; in the assay on U251 CNS, 102%; in the assay on PC-3 prostate, 99.2%. The growth was 106% with SK-MEL-5 melanoma; 118% with UACC-62 melanoma; 92.1% with LOX IMVI melanoma; 99.6% in the assay on SK-MEL-28 melanoma; 102% in the assay with SK-MEL-2 melanoma; 106% with SN12C renal. Moreover, the growth is 90.6% with UO-31 renal; 92.7% in the assay with TK-10 renal; 102% in the assay with ACHN renal; 90.3% in the assay with CAKI-1 renal; 103% in the assay on A498 renal; 94.7% with CCRF-CEM leukemia. Also, in the assay on MOLT-4 leukemia, the growth is 97.5%.

Turning to `CCCCCCCCCCCCCCCC(=O)N1CCN(C)CC1`, the growth was 73.2% in the assay with HCT-15 colon; 51.1% in the assay with HT29 colon; 88.8% in the assay on SNB-75 CNS; 105% with SNB-19 CNS; 78.7% in the assay with U251 CNS; 68.8% in the assay on PC-3 prostate. Moreover, the growth was 81.7% with SK-MEL-5 melanoma; 88.8% in the assay on UACC-62 melanoma; -38.1% (active) with LOX IMVI melanoma; 88.7% with SK-MEL-28 melanoma; 86.5% with SK-MEL-2 melanoma; 74.6% in the assay with SN12C renal. The growth in the assay on UO-31 renal is 40.5%; with TK-10 renal, 73.8%; in the assay on ACHN renal, 81.8%; in the assay on CAKI-1 renal, 69.9%; with A498 renal, 92.3%; in the assay with CCRF-CEM leukemia, 34.9%. The growth in the assay on MOLT-4 leukemia is 61.4%.

Regarding `Cc1[nH]nc2c(=S)[nH]c(=O)[nH]c12`, the growth in the assay with HCT-15 colon was 103%; with HT29 colon, 108%; in the assay on SNB-75 CNS it was 89.7%; in the assay on SNB-19 CNS, 101%; in the assay with U251 CNS, 100%; in the assay on PC-3 prostate, 97.1%. Besides, the growth was 94.4% with SK-MEL-5 melanoma; 88.5% in the assay on UACC-62 melanoma; 99.9% with LOX IMVI melanoma; 102% in the assay with SK-MEL-28 melanoma; 109% in the assay on SK-MEL-2 melanoma; 105% in the assay with SN12C renal. The growth in the assay on UO-31 renal is 93.4%; in the assay with TK-10 renal, 108%; in the assay on ACHN renal it was 104%; in the assay on CAKI-1 renal, 101%; in the assay on A498 renal it was 100%; in the assay with CCRF-CEM leukemia it was 97.8%. In addition, in the assay on MOLT-4 leukemia, the growth is 105%.

Regarding `CS(=O)(=O)Nc1ccc(OCc2nnc(-c3ccc(Cl)cc3)o2)c(F)c1`, the growth in the assay with HCT-15 colon is 88%; in the assay with HT29 colon it was 105%; with SNB-75 CNS, 82.7%; in the assay on SNB-19 CNS, 93.5%; in the assay on U251 CNS it was 99%; in the assay on PC-3 prostate, 91%. For the same molecule, the growth in the assay with SK-MEL-5 melanoma was 92.3%; in the assay with UACC-62 melanoma, 83.7%; in the assay on LOX IMVI melanoma it was 82.9%; in the assay on SK-MEL-28 melanoma, 102%; in the assay with SK-MEL-2 melanoma it was 112%; with SN12C renal it was 88.1%. The growth in the assay on UO-31 renal is 74.1%; in the assay with TK-10 renal, 111%; in the assay with ACHN renal, 86%; in the assay with CAKI-1 renal it was 91.3%; in the assay with A498 renal, 62.5%; with CCRF-CEM leukemia, 97.5%. Also, the growth with MOLT-4 leukemia is 81%.

With `CC(=O)Oc1c(C)c(C)c2c(c1C)CCC(C)(CC(=O)OCCCCCCCCCCC[P+](c1ccccc1)(c1ccccc1)c1ccccc1)O2` (configuration not stated), the growth with HCT-15 colon is -69.3% (active); in the assay with HT29 colon it was -53.9% (active); with SNB-75 CNS it was -47.8% (active); with SNB-19 CNS, -78.8% (active); with U251 CNS, -93.1% (active); with PC-3 prostate, -51% (active). For the same molecule, the growth was -96.7% (active) in the assay on SK-MEL-5 melanoma; -86.1% (active) with UACC-62 melanoma; -92.6% (active) with LOX IMVI melanoma; -86.9% (active) in the assay with SK-MEL-28 melanoma; -88.7% (active) with SK-MEL-2 melanoma; -82.3% (active) in the assay with SN12C renal. The growth in the assay with UO-31 renal is -5.35% (active); in the assay on TK-10 renal, -97% (active); in the assay on ACHN renal, -95.4% (active); in the assay on CAKI-1 renal it was -76.3% (active); in the assay on A498 renal, -20.5% (active); with CCRF-CEM leukemia, 3.68% (active). For the same molecule, the growth with MOLT-4 leukemia was -23.6% (active).

For `CCc1nn2c(-c3cc(OC)c(OC)c(OC)c3)c(-c3cc(OC)c(OC)c(OC)c3)nc2s1`, the growth is 77.9% with HCT-15 colon; 69.6% with HT29 colon; -25.6% (active) in the assay with SNB-75 CNS; 61.9% in the assay with SNB-19 CNS; 58.1% in the assay on U251 CNS; 82.9% in the assay on PC-3 prostate. The growth with SK-MEL-5 melanoma was 89.7%; in the assay on UACC-62 melanoma, 63.1%; in the assay with LOX IMVI melanoma, 85.1%; in the assay on SK-MEL-28 melanoma, 85.8%; in the assay with SK-MEL-2 melanoma, 44.5%; with SN12C renal, 85.9%. Besides, the growth was 81.7% in the assay with UO-31 renal; 73% in the assay on TK-10 renal; 74% with ACHN renal; 71.4% with CAKI-1 renal; 88.6% with A498 renal; 80.8% in the assay on CCRF-CEM leukemia. For the same molecule, in the assay on MOLT-4 leukemia, the growth is 95.9%.

In the case of `CC(=O)[C@H]1CC[C@H]2[C@@H]3CC[C@@H]4CC=C(C=O)C[C@]4(C)[C@H]3CC[C@]12C`, the growth in the assay on HCT-15 colon is 96.7%; in the assay with HT29 colon it was 90.7%; in the assay on SNB-75 CNS, 80.5%; in the assay on SNB-19 CNS, 97.8%; in the assay with U251 CNS, 88.5%; in the assay on PC-3 prostate, 78.5%. Further, the growth in the assay on SK-MEL-5 melanoma was 90.3%; in the assay on UACC-62 melanoma it was 79.1%; with LOX IMVI melanoma, 93.7%; with SK-MEL-28 melanoma, 93.9%; in the assay with SK-MEL-2 melanoma it was 99.3%; in the assay with SN12C renal, 93.4%. The growth is 84.8% in the assay on UO-31 renal; 85.2% in the assay on TK-10 renal; 92.4% in the assay on ACHN renal; 88.5% with CAKI-1 renal; 76.8% in the assay on A498 renal; 82.6% in the assay on CCRF-CEM leukemia. The growth in the assay on MOLT-4 leukemia is 72.8%.
